From PubChem BioAssay (NCATS)
Inconclusive results are not listed. Calls of active or inactive are those of the source. Unless noted, calls come from the whole dose curve; as a rule, active = well fitted curve in the direction sought with a large enough effect; inconclusive = small, poorly fitted or top-dose-only effect, or another doubt; inactive = no such curve, though single readings can be large; an effect the other way counts as inactive or inconclusive.

Assays:
[1] = HPAF-II 24hr Apoptosis Induction qHTS against the NCATS CANVASS Library (AID 1347356); note: 0% is about no effect
Summary of the method: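 Luminescent caspase-3/7 signal (DEVD substrate, Caspase-Glo) served as read-out, taken 15 min after reagent addition to HPAF-II cells exposed 24 h to compounds.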

[2] = HEK293 18hr Apoptosis Induction qHTS against the NCATS CANVASS Library (AID 1347357); note: 0% is about no effect
Summary of the method: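 HEK293 cells (500 per well, DMEM with 10% FBS) were treated with natural products, incubated 18 hours at 37 degrees C, then caspase-3/7 activity was read by Caspase-Glo luminescence after 15 min at room temperature.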

[3] = HPAF-II 12hr Apoptosis Induction qHTS against the NCATS CANVASS Library (AID 1347358); note: 0% is about no effect
Summary of the method: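 500 HPAF-II cells/well; cmpds 11-pt; 12 hr, 37 degrees C/5% CO2; Caspase-Glo 3/7 added, 15 min RT dark; luminescence read. Doxorubicin titration as control.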

[4] = HPAF-II 18hr Apoptosis Induction qHTS against the NCATS CANVASS Library (AID 1347360); note: 0% is about no effect
Summary of the method: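 HPAF-II cells (500/well, DMEM + 10% FBS) were exposed to compounds for 18 hours at 37 degrees C. Caspase-3/7 activity was then read by Caspase-Glo 3/7 luminescence after 15 min at room temperature.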

[5] = HEK293 12hr Apoptosis Induction qHTS against the NCATS CANVASS Library (AID 1347361); note: 0% is about no effect
Summary of the method: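 Read-out: Caspase-Glo 3/7 luminescence (DEVD substrate), 15 min RT. Preceded by 12 h compound exposure of HEK293, 500 cells/well, 11-pt qHTS titration; doxorubicin titration as control.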

[6] = target: Luciferin 4-monooxygenase (Photinus pyralis) (UniProt P08659); test: Firefly luciferase counterscreen qHTS: Assay Interference Panel against the NCATS CANVASS Library (AID 1347363); note: series mostly up to about 57 µM; 0% is about no effect
Summary of the method: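 Purified P. pyralis luciferase was added to compounds (11-point series) preincubated 15 min at room temperature with substrate containing 0.013 mM D-luciferin and 0.013 mM ATP; luminescence was read after 5 min.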

[7] = qHTS for ATAD5 Agonist screened against the NCATS CANVASS Library (AID 1347367);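 note: luciferase reporter driven by ATAD5 which rises upon DNA damage; 0% is about no effect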
Summary of the method: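 HEK293T cells stably carrying an ATAD5-controlled luciferase reporter (2000 cells/well) attached for 5 hr, then received compounds in an 11-point series for 16hr at 37C. Luminescence was read after a 30 min room-temperature reagent step.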

[8] = MCF7 Cancer Cell Toxicity qHTS against the NCATS CANVASS Library (AID 1347369)
Summary of the method: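 MCF7, 500 cells/well; cpds 11-pt qHTS; 72 hr, 37C/5% CO2; CellTiterGlo ATP luminescence.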

[9] = 10-beta competent E. coli microbial cell viability qHTS against the NCATS CANVASS Library (AID 1347376); note: series mostly up to about 46 µM; 0% is about no effect
Summary of the method: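 E. coli 10-beta, 0.2 OD; cpds 11-pt; o/n 37C, 5% CO2; BacTiter-Glo 20 min RT; luminescence (ATP) = viable cells. Daunomycin ctrl.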

[10] = qHTS for H2AX Agonists against the NCATS CANVASS Library (AID 1347378); note: 0% is about no effect
Summary of the method: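 CHO-K1 cells were plated overnight at 37C, then exposed to compounds (concentration series, 0.76% DMSO final) for 3 hr at 37C. Lysates received Eu-cryptate anti-pH2AX (S139) and d2 anti-H2AX antibodies; after 24 hr at room temperature, TR-FRET 665/620 nm ratio was read.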

[11] = qHTS to identify inhibitors of the type 1 interferon - major histocompatibility complex class I in skeletal muscle: primary screen against the NCATS Mechanism Interrogation Plate v5.0 (MIPE) Libary (AID 1347411); note: potency is the fitted concentration of half-maximal effect; nearly all actives have a fitted effect of over 65% in size
Summary of the method: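 Luminescence from HiBiT-tagged endogenous HLA-B*08:01 served as the MHC class I read-out. CRISPR-engineered C25cl48 human myoblasts received 4.0 ng/ml IFN-beta plus compound for 24 hrs, with an 11-point, 1:3 series topping at 46 uM final.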

[12] = Primary qHTS for inhibitors of nuclear receptor binding SET domain protein 2 (NSD2) in an isogenic RCH-ACV NSD2 p.E1099K mutant (9B) (AID 1645876); note: potency is the fitted concentration of half-maximal effect; nearly all actives have a fitted effect of over 70% in size
[13] = Primary qHTS for inhibitors of nuclear receptor binding SET domain protein 2 (NSD2) in an RCH-ACV wild type WT cells (2C) (AID 1645877); note: potency is the fitted concentration of half-maximal effect; nearly all actives have a fitted effect of over 70% in size
[14] = target: Glutathione peroxidase 1 (Homo sapiens) (UniProt P07203); test: Primary qHTS Assay for Inhibitors of Recombinant Selenoprotein Glutathione Peroxidase 1 (GPX1) (AID 1845191); note: % is set by controls: 0 for no effect and ±100 for the full control effect; nearly all actives have a fitted effect of over 65% in size
Summary of the method: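 Recombinant GPX1 (10 nM final) was preincubated with compound for 30 min at room temperature, then reacted with 1 mM GSH, 0.5 mM CHP, 0.5 mM NADPH and 100 nM glutathione reductase; NADPH fluorescence (340/450 nm) was read at 0 and 15 min.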

[15] = target: Phospholipid hydroperoxide glutathione peroxidase GPX4 (Homo sapiens) (UniProt P36969); test: Primary qHTS Assay for Inhibitors of Recombinant Selenoprotein Glutathione Peroxidase 4 (GPX4) (AID 1845192); settings: outcome: dose series up to 50 µM unless noted; note: series mostly up to about 50 µM; % is set by controls: 0 for no effect and ±100 for the full control effect; nearly all actives have a fitted effect of over 65% in size
Summary of the method: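 GR-coupled readout: 100 nM GR, 1 mM GSH, 0.5 mM NADPH; NADPH fluorescence (ex 340/em 450 nm) read at t=0 and after 15 min RT. GPX4 200 nM, preincubated 30 min with compound; substrate 0.5 mM CHP.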

[16] = qHTS drug screen for cell cycle checkpoint inhibitors in PARPi-resistant BRCA-mutant ovarian cancer cell lines. (AID 1963452; calls by dose curve); settings: PEO1/OlaR viability, CellTiter-Glo luminescence, 96 h, stronger effect = lower value
Summary of the method: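 PEO1, PEO4 and PEO1/OlaR ovarian cancer cells, 600 per well, exposed 96 h at 37C to a dilution series. Viability read by CellTiter-Glo luminescence, normalized to DMSO and empty wells; activity summarized as Z-AUC.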

[17] = qHTS assay to identify inhibitors of the type 1 interferon - major histocompatibility complex class I in skeletal muscle: Counter screen cell viability and HiBit confirmation (AID 1347412); settings: iHSKM muscle cells + IFN-b, HiBiT or CellTiter-Glo, 24 h; note: potency is the fitted concentration of half-maximal effect; nearly all actives have a fitted effect of over 60% in size
Summary of the method: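 HLA-B*08:01–HiBiT knock-in immortalized human myoblasts (C25cl48) stimulated with 4.0 ng/ml human IFN-beta and dosed with compound in a 12-point 1:3 titration (top final 46 uM). After 24 hrs at 37 C, HiBiT lytic luminescence or CellTiter Glo ATP read out.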

[18] = DH5-alpha competent E. coli microbial cell viability qHTS against the NCATS CANVASS Library (AID 1347377); settings: outcome: dose series up to 46.1 µM unless noted; note: 0% is about no effect
Summary of the method: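 qHTS, 11-pt; E. coli DH5-alpha, 0.2 OD; o/n 37C/5% CO2; BacTiter-Glo, 20 min RT; luminescence.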

[19] = Inflammasome Signaling qHTS Counterscreen: IL-1-beta AlphaLISA counterscreen against the NCATS CANVASS Library (AID 1347381);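 note: cell-free check with purified IL-1β in medium and no THP-1 cells; series mostly up to about 57 µM; 0% is about no effect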
Summary of the method: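 Cell-free interference check: compounds added to medium spiked with 4 pg purified IL-1β. Anti-IL-1β acceptor beads (6 ug/mL) with 0.6 nM biotinylated antibody added for 1 h at RT, then streptavidin donor beads (24 ug/mL) for 30 min in the dark. AlphaLISA read at 680/615 nm.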

[20] = Redox Reaction Profiling qHTS: Assay Interference Panel against the NCATS CANVASS Library (AID 1347401);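 note: 100% = activation by 2 µM chloranil control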
Summary of the method: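 Resazurin (5 uM) conversion to resorufin measured with 200 uM DTT in 50 mM HEPES pH 7.3, 50 mM NaCl. Compounds tested in 11-point qHTS series. Fluorescence (ex 525/em 598 nm) read before and after 15 min dark incubation.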

Luciferin 4-monooxygenase (Photinus pyralis), sequence (P08659 whole entry, looked up): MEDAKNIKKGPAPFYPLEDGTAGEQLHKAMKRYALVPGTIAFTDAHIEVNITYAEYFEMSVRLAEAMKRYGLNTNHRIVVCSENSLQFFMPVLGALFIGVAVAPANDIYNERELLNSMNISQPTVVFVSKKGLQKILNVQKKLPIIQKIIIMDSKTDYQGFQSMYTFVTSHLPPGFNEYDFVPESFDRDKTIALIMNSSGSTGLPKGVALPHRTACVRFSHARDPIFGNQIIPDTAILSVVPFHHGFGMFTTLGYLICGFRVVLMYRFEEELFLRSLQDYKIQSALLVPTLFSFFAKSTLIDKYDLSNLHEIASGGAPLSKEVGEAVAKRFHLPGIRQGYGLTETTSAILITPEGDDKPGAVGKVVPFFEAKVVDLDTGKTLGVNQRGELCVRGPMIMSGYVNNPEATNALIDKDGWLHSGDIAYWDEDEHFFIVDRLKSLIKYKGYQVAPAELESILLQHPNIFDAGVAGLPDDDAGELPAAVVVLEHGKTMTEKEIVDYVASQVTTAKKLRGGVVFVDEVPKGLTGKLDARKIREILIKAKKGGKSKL
Glutathione peroxidase 1 (Homo sapiens), sequence (P07203 whole entry, looked up): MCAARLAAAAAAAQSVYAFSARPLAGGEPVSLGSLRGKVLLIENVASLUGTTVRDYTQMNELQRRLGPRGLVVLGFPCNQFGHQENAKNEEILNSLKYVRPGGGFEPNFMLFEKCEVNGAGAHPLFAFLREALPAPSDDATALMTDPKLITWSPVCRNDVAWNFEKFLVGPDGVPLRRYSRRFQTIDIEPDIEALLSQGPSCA
Phospholipid hydroperoxide glutathione peroxidase GPX4 (Homo sapiens), sequence (P36969 whole entry, looked up): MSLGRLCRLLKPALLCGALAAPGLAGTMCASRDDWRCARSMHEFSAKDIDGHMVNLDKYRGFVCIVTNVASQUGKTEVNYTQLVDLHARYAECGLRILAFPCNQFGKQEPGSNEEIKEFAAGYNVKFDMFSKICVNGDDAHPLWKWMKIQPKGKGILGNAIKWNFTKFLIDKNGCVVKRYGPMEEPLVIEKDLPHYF

C[C@H](c1cnc(N)[nH]1)c1ccc(O)c2[nH]cc(-c3cnc(-c4c[nH]c5ccccc45)c(=O)[nH]3)c12
inactive: outcome [1] | Potency [2] | Potency [3] | Potency [4] | outcome [5] | Potency [6] | Potency [7] | Potency [8] | outcome [9] | Potency [10]

CC1(C)OC2=C(C(=O)c3ccccc3C2=O)[C@H](NCc2ccccc2)[C@@H]1O
inactive: Potency [14] | Potency [15] | Z-AUC [16] 0.63
1.45: Z-AUC ([16]; measured here: PEO4 Z-AUC)
active: Potency [11] 9.3 µM | Potency [12] 7.42 µM | Potency [13] 6.61 µM | Potency ([17]; HiBiT) 9.91 µM | Potency ([17]; Viability) 14 µM
1.22: Z-AUC ([16]; measured here: PEO1 parental Z-AUC)

O=C1CCC(=O)N(O)CCCCCNC(=O)CCC(=O)N(O)CCCCCNC(=O)CCC(=O)N(O)CCCCCN1
inactive: outcome [1] | Potency [2] | Potency [3] | Potency [4] | outcome [5] | Potency [6] | Potency [7] | outcome [9] | outcome [18] | Potency [10] | outcome [19] | Potency [20]

CC[C@@H](c1cc(OC)c(OC)cc1OC)[C@H](C)[C@@H](/C(C)=C/c1cc(OC)c(OC)cc1OC)c1cc(OC)c(OC)cc1OC
inactive: outcome [1] | Potency [2] | Potency [3] | Potency [4] | outcome [5] | Potency [6] | Potency [7] | Potency [8] | outcome [9] | outcome [18] | Potency [10] | outcome [19] | Potency [20]

COc1cc(C2C3=C(Cc4cc5c(cc42)OCO5)C(=O)OC3)cc(OC)c1OC (stereo not drawn)
inactive: outcome [1] | Potency [2] | Potency [3] | Potency [4] | outcome [5] | Potency [6] | Potency [7] | outcome [9] | outcome [18] | Potency [10] | outcome [19] | Potency [20]

C/C1=C/[C@@H](C)[C@H](O)C/C=C/CC/C=C/C(=O)O[C@@H]1[C@H](C)C(=O)CCCC1CC(=O)NC(=O)C1
inactive: outcome [1] | Potency [2] | Potency [3] | Potency [4] | outcome [5] | Potency [6] | Potency [7] | Potency [8] | outcome [9] | outcome [18] | Potency [10] | outcome [19] | Potency [20]

C[C@H]1CCC2(OC1)O[C@H]1C[C@H]3[C@@H]4CC(=O)[C@]5(O)C[C@H](O)CC[C@@]5(C)[C@H]4CC[C@@]3(C)[C@H]1[C@H]2C (stereo partly drawn)
inactive: outcome [1] | Potency [2] | Potency [3] | Potency [4] | outcome [5] | Potency [6] | Potency [7] | Potency [8] | outcome [9] | outcome [18] | Potency [10] | outcome [19] | Potency [20]
